# In PubChem BioAssay AID836 (Columbia University Molecular Screening Center, 2007):
# The whole screen tested about 91,000 compounds, of which about 160 (0.18%) were called active. The sample as a whole holds a higher share of actives than the screen did. Unmarked numbers belong to inactive results.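 Rule for the calls: active = inhibition above the batch mean plus 3 SD and confirmed as a hit by visual image inspection (cut at about 30% in these data, passing the limit was not always enough); inconclusive = above the inhibition threshold but rejected on visual inspection; inactive = the rest.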
# Experiment: modifiers of F-actin cytoskeleton organization, primary screen, imaging, HUVEC, phalloidin staining, high-content imaging (AID 836)
# Settings: HUVEC TNFa F-actin phalloidin imaging, at 2 µM, stronger effect = higher value
row,SMILES,inhibition
1,N#C/C(=C(/O)Cc1cccc2ccccc12)c1nc2ccccc2s1,18.2%
2,Cc1ccc(OCC(=O)Nc2cccc3c2CCCC3)cc1C,-5.6%
3,CCOC(=O)CC(=O)CSc1nc(-c2ccccc2)cc(-c2ccc(Cl)cc2)c1C#N,-2.9%
4,CCCCCOC(=O)NCCOC(=O)Nc1ccc(C(=O)OCC)cc1,8%
5,Cc1ccc(-c2nc3ccccc3[nH]2)cc1NC(=O)c1sc2ccccc2c1Cl,-19%
6,O=C(CNC(=O)c1cc2c(s1)CCC2)Nc1ccccc1Br,9.1%
7,COc1cccc(NC(=O)c2nn(C34CC5CC(CC(C5)C3)C4)cc2[N+](=O)[O-])c1,14%
8,CN1OC(COC(=O)c2ccc(Cl)cc2)CC1c1ccccc1 (stereo unspecified),6.5%
9,Cn1c2ccccc2n2c(=O)c(=O)n(CC(=O)c3ccc(F)cc3)nc12,-17.3%
10,COc1ccc(CCNC(=O)CSc2nnc(-c3cccc(F)c3)o2)cc1OC,2.3%
11,Cc1ccc(SCC(=O)NC(=O)NCc2ccco2)c(C)c1,1.6%
12,O=C1c2ccccc2C(=O)N1CC1c2ccccc2CCN1S(=O)(=O)c1ccccc1 (stereo unspecified),24.7%
13,COc1ccc(-c2nnc(SCC(=O)NC3CCCCC3)o2)cc1OC,30.5% (active)
14,COc1cccc(/C=N/NC(=O)c2cccc([N+](=O)[O-])c2)c1OS(=O)(=O)c1ccc(C)cc1,-0.8%
15,CC(C)CC(=O)N1CCC(O)(CS(=O)(=O)Cc2ccccc2)CC1,34.4%
16,O=C1c2oc3ccc(Br)cc3c(=O)c2C(c2cccc(F)c2)N1CCO (stereo unspecified),7.4%
17,O=C(/C=C/c1ccccc1)N/C(=C/c1ccccc1)C(=O)Nc1ccccc1O,-50.9%
18,CCn1cc(C(=O)N/N=C(/C)c2ccc(F)cc2)c(=O)c2cc(F)c(N3CCCC3)cc21,15.8%
19,CCC1(C)Cc2c(sc3nc4n(c(=O)c23)CCCS4)CO1 (stereo unspecified),-10.6%
20,COc1cc(C(=S)N2CCOCC2)cc(OC)c1OC(=O)c1cc([N+](=O)[O-])c(C)c([N+](=O)[O-])c1,-7.7%
21,CCOc1ccc(-c2c(C)n([O-])c3c([n+]2=O)CCCC3)cc1,-18.2%
22,COc1ccc(CN(C(=O)CSc2nnc(-c3ccc(OC)c(OC)c3)o2)c2ccc(F)cc2)cc1,15.5%
23,Cc1ccc(C(=O)N/C(=C/C=C/c2ccccc2)C(=O)NCc2ccco2)cc1,19.4%
24,Cc1ccc(C)c(NC(=O)C2Cc3ccccc3CN2C(=O)OCc2ccccc2)c1 (stereo unspecified),26.6%
25,O=C(Nc1ccc(-n2ccnc2P(=O)(O)c2ccccc2)cc1)c1ccccc1Br,-15.1%
26,COC(=O)Nc1sc2nc(C)cc(C)c2c1-n1cccc1,-0.5%

row,SMILES,inhibition
1,CC(C)(C)NS(=O)(=O)c1ccc(NC(=O)NC2CCCCC2)cc1,2.8%
2,COc1nc(-c2ccc(Cl)cc2)ccc1-c1noc(-c2cccs2)n1,19.6%
3,COCCCn1c(SCc2cccc(OC)c2)nc2cc(OC)c(OC)cc2c1=N,3.7%
4,COc1ccccc1NC(=O)[C@H](COCc1ccccc1)NC(=O)OC(C)(C)C,-9.9%
5,CC1CC(C)CN(S(=O)(=O)c2cccc(C(=O)N3C(=O)c4cccc(N)c4C3=O)c2)C1 (stereo unspecified),-15.2%
6,COC(=O)C(C)Oc1ccc2c(-c3cccc([N+](=O)[O-])c3)cc(=O)oc2c1 (stereo unspecified),19.5%
7,CCCCOC(=O)Nc1sc2nc(C)cc(C)c2c1-n1cccc1,14.1%
8,Cc1ccc(NC(=S)N/N=C2/CCCc3c(C)cc(C)cc32)cc1,13.9%
9,Nc1c(-c2cccc(Cl)c2)cnn1-c1cccc([N+](=O)[O-])c1,14.9%
10,CCN(CC)C(=O)CSC1c2ccccc2C(=O)N1c1ccccc1 (stereo unspecified),-35.9%
11,O=C(O)c1ccccc1NC(=S)NC(NC(=O)c1ccccc1[N+](=O)[O-])C(Cl)(Cl)Cl (stereo unspecified),-20.2%
12,Cc1cccc(C)c1NC(=O)c1ccc(CN2CCc3ccccc3C2)cc1,-19.9%
13,COc1ccc(-c2csc3nc(-c4ccccc4F)oc(=O)c23)cc1OC,-3.2%
14,CC(C)C(C)NC(=O)COc1ncnc2ccccc12 (stereo unspecified),2.1%
15,Cc1c(Br)c([N+](=O)[O-])nn1C(C)C(=O)Nc1nccs1 (stereo unspecified),7.3%
16,COc1cc(/C=C(/NC(=O)c2ccccc2)C(=O)Nc2cccc(O)c2)c([N+](=O)[O-])cc1OC,7.4%
17,CSCc1cc(N2CCOCC2)nc(SCc2ccc(Cl)cc2Cl)n1,3.4%
18,CCCNC(=S)NC1CC2CCCC(C1)N2CC(C)C (stereo unspecified),14.2%
19,COc1ccc(OC)c2sc(NC(=O)C3COc4ccccc4O3)nc12 (stereo unspecified),-2.9%
20,COc1cccc(C(=O)NNC(=O)c2ccccc2Br)c1,-16.2%
21,N=c1oc2ccccc2cc1C(=O)N/N=C/c1ccccc1,-3.7%
22,Fc1ccccc1COc1ccccc1CNCc1ccncc1,-4.1%
23,CSc1ccccc1-c1nnc(-c2ccc(Cl)cc2)o1,-9.7%
24,O=c1oc2c(Cl)cc(Cl)cc2cc1-c1nnc(Nc2ccccc2F)s1,5%
25,COc1ccc2c(c1OC)C(=O)c1ccccc1C2=O,1%
